Among all 320,000 compounds or so, about 2,100 (0.66%) were called active. Not shown: some 53% with an inconclusive outcome. Calls come from the whole dose curve; as a rule, active = well fitted inhibition curve with a large enough effect in the signal ratio, with a control signal flat (not every such curve was filed as active); inconclusive = small, poorly fitted or top-dose-only effect, or effect the other way, or a change in a side signal; inactive = flat fitted curve, though single readings scatter; the % refers to the signal ratio. The sample as a whole holds a higher share of actives than the screen did.
experiment: qHTS Assay for Lipid Storage Modulators in Drosophila S3 Cells; details: BODIPY lipid droplet fluorescence, 18-24 h, cells fed with added oleic acid; cell number change: measured here: cell count max response; series mostly up to 46.1 µM;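 for cell number change: cells counted by Cell Tracker Red CMTPX staining in the red channel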
Outline: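 Drosophila S3 cells got compounds at several concentrations plus oleic acid (400 uM solution). Laser-scanning cytometry with 488 nm excitation read lipid droplets at 500-530 nm and cells at 575-640 nm. Percent activity was relative to 20 uM Triacsin C.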
Potency is the fitted concentration of half-maximal effect.

Row | SMILES | Potency | cell number change
1 | Cc1cccc(NC(=O)c2cccc(N3C(=O)C4C5C=CC(C6CC56)C4C3=O)c2)c1 (configuration not stated) | 1.3 µM (active) | -23.8%
2 | COc1ccc(C(c2c(NC(=O)c3ccco3)sc(C)c2C)N2CCOCC2)cc1 (configuration not stated) | inactive | 
3 | O=C1C2C(C(=O)N1Cc1cccnc1)C1C=CC2C12CC2 (configuration not stated) | inactive | -2.7%
4 | C=CCNC(=S)NNC(=O)C(CC(C)C)CC(C)O (configuration not stated) | inactive | 1.94%
5 | O=C(CSc1ccccn1)N1CCN(c2ncc(C(F)(F)F)cc2Cl)CC1 | inactive | 6.61%
6 | COc1cn(-c2ccccc2)nc1C(=O)NCc1ccccc1 | inactive | 10.4%
7 | O=c1ccc(-c2ccc(S(=O)(=O)N3CCN(c4cccc(Cl)c4)CC3)o2)n[nH]1 | inactive | 7.08%
8 | COc1ccccc1C(=O)NCCC(=O)NCC1COc2ccccc2O1 (configuration not stated) | 20.6 µM (active) | -11.7%
9 | Cc1ccc(CC(CC(=O)NCCc2ccc3c(c2)OCO3)C(=O)O)cc1 (configuration not stated) | inactive | 
10 | Cc1ccc(-c2nnc(N3CCCCC3)c3ccccc23)cc1 | inactive | -9.5%
11 | COC(=O)c1ccc(Cc2ccccc2)o1 | 25.9 µM (active) | 0.155%
12 | CCc1ccc(C(=O)NNC(=O)c2ccc(OCC(=O)N3CCOCC3)c(OC)c2)cc1 | inactive | -13.6%
13 | COc1ccc(CNC(=O)[C@H](C)NC(=O)C2CCN(S(=O)(=O)c3ccc(F)cc3)CC2)cc1 | 18.4 µM (active) | 3.44%
14 | O=C(CCCCC(=O)NCCc1ccccc1)NCCc1ccccc1 | inactive | -15.5%
15 | CCN(CC)S(=O)(=O)c1ccc(F)cc1 | inactive | 12.5%
16 | O=C(Nc1ccc(Cl)c([N+](=O)[O-])c1)c1ccc2c(c1)OCCO2 | inactive | 0.135%
17 | O=C(CSc1nc2ccccc2o1)N1N=C(c2cccs2)CC1c1ccc(F)cc1 (configuration not stated) | inactive | -17.4%
18 | CCC(C)[C@H](NC(=O)NCc1ccc(Cl)cc1)C(=O)O (some centres not stated) | inactive | 4.5%
19 | Cn1c(=O)c2c(nc(SCC(=O)N3CCCCCC3)n2C)n(C)c1=O | inactive | 8.11%
20 | CCN(CC)CCNC(=O)c1cn(CC)c2cc(N3CCN(C(=O)c4ccco4)CC3)c(F)cc2c1=O | inactive | 3.39%
21 | Cc1cc(NC(=O)c2ccco2)ccc1NC(=O)c1ccco1 | inactive | 11.3%
22 | Cn1c(C(=O)OCC(=O)NCC2CCCO2)cc2sccc21 (configuration not stated) | inactive | 0.161%
23 | COc1ccc(/C=C2\SC(=S)N(CCCC(=O)N3CCN(C)CC3)C2=O)cc1 | inactive | -9.52%

Row | SMILES | Potency | cell number change
24 | CC(C)OC(=O)CSc1nc2c(cc1C#N)CCCCC2 | inactive | 
25 | Cc1nn(CC(=O)NCCc2ccc(Cl)cc2)c(=O)c2cccn12 | inactive | 14.2%
26 | CN(C)c1ccc(/C=N/NC(=O)c2nnn(-c3nonc3N)c2CN(C)c2ccccc2)cc1 | inactive | 24.5%
27 | CCC1CN(C(=O)N2CCC(C(=O)NCc3ccccc3C)CC2)c2ccccc2O1 (configuration not stated) | 3.66 µM (active) | -0.59%
28 | COCCCNC(=O)c1cccs1 | inactive | 12.5%
29 | CCOC1=C/C(=C/c2c(N)n3nc(CC(=O)N4CCCC4)sc3nc2=O)C=CC1=O | inactive | -5.2%
30 | O=[N+]([O-])c1cc(S(=O)(=O)N2CCCCCC2)ccc1F | 14.6 µM (active) | -27.8%
31 | COc1ccc(C(=O)N/C(=C\c2cn(C)c3ccccc23)C(=O)N2CCN(C)CC2)cc1OC | inactive | 0.763%
32 | COc1ccc(NC(=O)C2CC(c3ccccc3O)=NO2)cc1OC (configuration not stated) | inactive | 
33 | CCOc1cc(/C=C2\SC(=S)N(N3CCOCC3)C2=O)ccc1O | inactive | -15.1%
34 | Nc1c(-c2ccc3c(c2)OCCO3)oc2ccccc2c1=O | 1.84 µM (active) | -8.11%
35 | CC(C)C(C(=O)Nc1ccc2c(c1)OCO2)N1C(=O)c2ccccc2C1=O (configuration not stated) | inactive | -19.4%
36 | FC(F)(F)c1cc(C(F)(F)F)c2ccc(N3CCOCC3)nc2n1 | inactive | 4.12%
37 | CCOCCCNC(=O)C1CCCN1C(=O)NC1CCCCC1 (configuration not stated) | 20.6 µM (active) | -3.91%
38 | COc1ccc(NC(=O)C2CSC(C)(C)N2C=O)cc1 (configuration not stated) | inactive | 7.51%
39 | O=C(Nc1ccc(Cl)cn1)Nc1ccc(Cl)cn1 | inactive | 
40 | O=C(O)c1cc2ncc(-c3[nH]ncc3[N+](=O)[O-])cn2n1 | inactive | 25.8%
41 | CC[C@@H](NS(=O)(=O)c1ccc(C)cc1)C(=O)Oc1ccc2c3c(c(=O)oc2c1)CCC3 | inactive | 4.66%
42 | Cc1ccc(C)c(Cn2c3ccccc3c3cnn(CC(=O)NCc4ccccn4)c(=O)c32)c1 | inactive | 21.8%
43 | CN1CCN(CCC(=O)Nc2ccc(F)c(F)c2)CC1 | inactive | -0.365%
44 | Cc1c(C(=O)N/N=C/C(C)C)[nH]c2ccc([N+](=O)[O-])cc12 | inactive | -4.9%
45 | O=c1[nH]c2ccccc2nc1C(Cl)c1ccccc1 (configuration not stated) | inactive | 23.2%
46 | Cc1ccc(/C=C2\Oc3cc(OC(=O)N4CCOCC4)ccc3C2=O)cc1 | inactive | 0.311%
